# PubChem BioAssay (EPA / NIEHS)
# Activity calls are given as the source filed them. Rule for the calls: active = hit-call score of the fitted dose curve at least 0.9, where 1 is the maximum; inactive = score below 0.9.
# Legend:
# Details in all cases: mRNA level, 48 h; actives raise or lower the signal
# [1] = read-out: Tumor necrosis factor receptor superfamily member 6 (Homo sapiens) (UniProt P25445); assay: LTEA_HepaRG_FAS: Life Technologies and Expression Analysis (LTEA) Assay for Fas cell surface death receptor (FAS) using HepaRG (AID 2283447)
# Procedure, shortened: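 FAS transcript level was measured by TaqMan qRT-PCR against three housekeeping genes after 48 h chemical exposure. Cells were HepaRG, 0.5% DMSO vehicle, with a top concentration of 100 uM and half-log dilutions over eight points, in duplicate.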
# [2] = read-out: Fatty acid synthase (Homo sapiens) (UniProt P49327); assay: LTEA_HepaRG_FASN: Life Technologies and Expression Analysis (LTEA) Assay for Fatty Acid Synthase (FASN) using HepaRG (AID 2283448)
# Procedure, shortened: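 Differentiated human HepaRG cells were exposed for 48 h in serum-free induction medium to eight half-log concentrations up to 100 uM in 0.5% DMSO, in duplicate. FASN mRNA was quantified by TaqMan qRT-PCR, normalized to ACTB/GAPDH/POLR2A, and fitted bidirectionally against DMSO.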
# [3] = read-out: Cyclin Dependent Kinase Inhibitor 1A (CDKN1A), CDKN1A (gene 1026); assay: LTEA_HepaRG_CDKN1A: Life Technologies and Expression Analysis (LTEA) Assay for Cyclin Dependent Kinase Inhibitor 1A (CDKN1A) using HepaRG (AID 2283450)
# Procedure, shortened: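 Differentiated HepaRG cells in serum-free induction medium, exposed 48 h in duplicate to eight half-log concentrations up to 100 uM in 0.5% DMSO. mRNA measured by TaqMan qRT-PCR, normalized to ACTB, GAPDH, POLR2A; bidirectional fit versus DMSO.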
# [4] = read-out: Cyclin D1 (CCND1), CCND1 (gene 595); assay: LTEA_HepaRG_CCND1: Life Technologies and Expression Analysis (LTEA) Assay for Cyclin D1 (CCND1) using HepaRG (AID 2283451);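 for AC50: TaqMan qRT-PCR transcript level normalised to ACTB GAPDH and POLR2A housekeeping genes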
# Procedure, shortened: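 Differentiated HepaRG cells exposed 48 h in serum-free induction medium to eight half-log concentrations from 100 uM top, 0.5% DMSO, duplicates. CCND1 mRNA measured by Fluidigm TaqMan qRT-PCR, normalised to ACTB, GAPDH, POLR2A; bidirectional fit.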
# [5] = read-out: catalase (CAT), CAT (gene 847); assay: LTEA_HepaRG_CAT: Life Technologies and Expression Analysis (LTEA) Assay for catalase (CAT) using HepaRG (AID 2283452);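 for AC50: TaqMan qRT-PCR signal normalized to ACTB GAPDH and POLR2A housekeeping genes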
# Procedure, shortened: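 Expression of CAT was quantified by TaqMan qRT-PCR with ACTB/GAPDH/POLR2A normalization after 48 h chemical exposure of HepaRG. Eight-point half-log series, top 100 uM, in 0.5% DMSO; gain or loss fitted against vehicle.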
# [6] = read-out: flavin-containing dimethylaniline monooxygenases 3 (FMO3), FMO3 (gene 2328); assay: LTEA_HepaRG_FMO3: Life Technologies and Expression Analysis (LTEA) Assay for flavin-containing dimethylaniline monooxygenases 3 (FMO3) using HepaRG (AID 2283453);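 for AC50: FMO3 transcript by TaqMan qRT-PCR normalized to ACTB GAPDH and POLR2A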
# Procedure, shortened: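 HepaRG, 48 h exposure, 8-pt half-log series from 100 uM, 0.5% DMSO vehicle, duplicates; FMO3 transcript by Fluidigm TaqMan qRT-PCR, housekeeping-normalized; gain/loss fit vs DMSO.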
# [7] = read-out: Cytochrome P450 (CYP1A1), CYP1A1 (gene 1543); assay: LTEA_HepaRG_CYP1A1: Life Technologies and Expression Analysis (LTEA) Assay for Cytochrome P450 (CYP1A1) using HepaRG (AID 2283454)
# Procedure, shortened: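 Differentiated human HepaRG cells, after 48 h plating, exposed in duplicate for 48 h in serum-free induction medium to 8 half-log concentrations up to 100 uM in 0.5% DMSO. CYP1A1 mRNA by qRT-PCR, normalized to ACTB/GAPDH/POLR2A; bidirectional fit versus DMSO.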
# [8] = read-out: CFLAR gene, CFLAR (gene 8837); assay: LTEA_HepaRG_CFLAR: Life Technologies and Expression Analysis (LTEA) Assay for CFLAR gene using HepaRG (AID 2283455)
# Procedure, shortened: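 HepaRG, 48 h exposure, 8-pt conc-response (100 uM top, half-log), 0.5% DMSO vehicle, duplicates. CFLAR expression by qRT-PCR; ACTB/GAPDH/POLR2A normalization; gain or loss fit vs DMSO baseline.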
# [9] = read-out: Forkhead box O1 (FOXO1), FOXO1 (gene 2308); assay: LTEA_HepaRG_FOXO1: Life Technologies and Expression Analysis (LTEA) Assay for Forkhead box O1 (FOXO1) using HepaRG (AID 2283456)
# Procedure, shortened: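 Readout is FOXO1 transcript level by multiplexed qRT-PCR against three housekeeping genes, curve-fitted in both directions relative to 0.5% DMSO vehicle. Human HepaRG cultures received chemicals for 48 h, up to 100 uM in half-log steps.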
# [10] = read-out: growth arrest and DNA damage 45 (GADD45A), GADD45A (gene 1647); assay: LTEA_HepaRG_GADD45A: Life Technologies and Expression Analysis (LTEA) Assay for growth arrest and DNA damage 45 (GADD45A) using HepaRG (AID 2283458)
# Procedure, shortened: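 Differentiated HepaRG cells were exposed in duplicate for 48 h in serum-free induction medium to 8-point half-log concentrations up to 100 uM in 0.5% DMSO. GADD45A mRNA was measured by TaqMan qRT-PCR, normalized to ACTB, GAPDH and POLR2A, with bidirectional fitting versus DMSO.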
# [11] = read-out: Forkhead box O3 (FOXO3), FOXO3 (gene 2309); assay: LTEA_HepaRG_FOXO3: Life Technologies and Expression Analysis (LTEA) Assay for Forkhead box O3 (FOXO3) using HepaRG (AID 2283459)
# Procedure, shortened: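 HepaRG, 48 h post-dose; 8 conc., half-log from 100 uM, 0.5% DMSO, duplicates; serum-free induction medium. Readout: FOXO3 mRNA, TaqMan qRT-PCR, housekeeping-normalized. Bidirectional curve fit vs DMSO baseline.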
# [12] = read-out: ABC Transporter (ABCB1), ABCB1 (gene 5243); assay: LTEA_HepaRG_ABCB1: Life Technologies and Expression Analysis (LTEA) Assay for ABC Transporter (ABCB1) using HepaRG (AID 2283460)
# Procedure, shortened: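 Expression of ABCB1 was quantified by qRT-PCR against three housekeeping genes after human HepaRG cultures received test chemicals for 48 hours. Concentrations spanned eight half-log steps topping at 100 uM in 0.5% DMSO; gain or loss of signal was fitted relative to vehicle.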
# [13] = read-out: growth arrest and DNA damage 45 (GADD45B), GADD45B (gene 4616); assay: LTEA_HepaRG_GADD45B: Life Technologies and Expression Analysis (LTEA) Assay for growth arrest and DNA damage 45 (GADD45B) using HepaRG (AID 2283461)
# Procedure, shortened: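 Differentiated human HepaRG cells in serum-free induction medium exposed 48 h in duplicate to eight concentrations, top 100 uM, half-log steps, 0.5% DMSO. GADD45B mRNA by TaqMan qRT-PCR, normalized to ACTB, GAPDH, POLR2A; bidirectional fit versus DMSO.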
# [14] = read-out: ABC Transporter (ABCC3), ABCC3 (gene 8714); assay: LTEA_HepaRG_ABCC3: Life Technologies and Expression Analysis (LTEA) Assay for ABC Transporter (ABCC3) using HepaRG (AID 2283462)
# Procedure, shortened: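 Differentiated human HepaRG cells exposed 48 h in serum-free induction medium, 0.5% DMSO vehicle, 8-point half-log series to 100 uM in duplicate. ABCC3 mRNA by qRT-PCR, normalised to ACTB, GAPDH, POLR2A; bidirectional fit vs DMSO.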
# [15] = read-out: ABC Transporter (ABCB11), ABCB11 (gene 8647); assay: LTEA_HepaRG_ABCB11: Life Technologies and Expression Analysis (LTEA) Assay for ABC Transporter (ABCB11) using HepaRG (AID 2283463)
# Procedure, shortened: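 ABCB11 transcript levels are read by Fluidigm TaqMan qRT-PCR after 48 h chemical treatment of human HepaRG cells. Concentrations span 100 uM downward in half-log steps with 0.5% DMSO; gain or loss is fitted against DMSO controls.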
# [16] = read-out: ABC Transporter (ABCC2), ABCC2 (gene 1244); assay: LTEA_HepaRG_ABCC2: Life Technologies and Expression Analysis (LTEA) Assay for ABC Transporter (ABCC2) using HepaRG (AID 2283464)
# Procedure, shortened: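 Differentiated HepaRG cells in serum-free induction medium exposed 48 h to eight half-log concentrations up to 100 uM, 0.5% DMSO, in duplicate. ABCC2 mRNA measured by qRT-PCR (TaqMan, Fluidigm), normalized to ACTB, GAPDH and POLR2A. Fitted in both directions against DMSO.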
# [17] = read-out: Broad substrate specificity ATP-binding cassette transporter ABCG2 (Homo sapiens) (UniProt Q9UNQ0); assay: LTEA_HepaRG_ABCG2: Life Technologies and Expression Analysis (LTEA) Assay for ABC Transporter (ABCG2) using HepaRG (AID 2283465)
# Procedure, shortened: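 Read-out is ABCG2 mRNA induction or loss quantified by qRT-PCR after 48 h chemical treatment of human HepaRG cells, normalized to three housekeeping genes. Concentrations reached 100 uM top in half-log steps; fitting was bidirectional against 0.5% DMSO.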
# [18] = read-out: Cyclin D2 (CCND2), CCND2 (gene 894); assay: LTEA_HepaRG_CCND2: Life Technologies and Expression Analysis (LTEA) Assay for Cyclin D2 (CCND2) using HepaRG (AID 2283449)
# Procedure, shortened: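 Read-out is CCND2 mRNA level measured by qRT-PCR in human HepaRG liver cells and normalised to three housekeeping genes. Chemicals were applied for 48 h at up to 100 uM, with gain or loss fitted relative to 0.5% DMSO.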
# Chain of Fatty acid synthase (Homo sapiens) (P49327 whole entry, looked up): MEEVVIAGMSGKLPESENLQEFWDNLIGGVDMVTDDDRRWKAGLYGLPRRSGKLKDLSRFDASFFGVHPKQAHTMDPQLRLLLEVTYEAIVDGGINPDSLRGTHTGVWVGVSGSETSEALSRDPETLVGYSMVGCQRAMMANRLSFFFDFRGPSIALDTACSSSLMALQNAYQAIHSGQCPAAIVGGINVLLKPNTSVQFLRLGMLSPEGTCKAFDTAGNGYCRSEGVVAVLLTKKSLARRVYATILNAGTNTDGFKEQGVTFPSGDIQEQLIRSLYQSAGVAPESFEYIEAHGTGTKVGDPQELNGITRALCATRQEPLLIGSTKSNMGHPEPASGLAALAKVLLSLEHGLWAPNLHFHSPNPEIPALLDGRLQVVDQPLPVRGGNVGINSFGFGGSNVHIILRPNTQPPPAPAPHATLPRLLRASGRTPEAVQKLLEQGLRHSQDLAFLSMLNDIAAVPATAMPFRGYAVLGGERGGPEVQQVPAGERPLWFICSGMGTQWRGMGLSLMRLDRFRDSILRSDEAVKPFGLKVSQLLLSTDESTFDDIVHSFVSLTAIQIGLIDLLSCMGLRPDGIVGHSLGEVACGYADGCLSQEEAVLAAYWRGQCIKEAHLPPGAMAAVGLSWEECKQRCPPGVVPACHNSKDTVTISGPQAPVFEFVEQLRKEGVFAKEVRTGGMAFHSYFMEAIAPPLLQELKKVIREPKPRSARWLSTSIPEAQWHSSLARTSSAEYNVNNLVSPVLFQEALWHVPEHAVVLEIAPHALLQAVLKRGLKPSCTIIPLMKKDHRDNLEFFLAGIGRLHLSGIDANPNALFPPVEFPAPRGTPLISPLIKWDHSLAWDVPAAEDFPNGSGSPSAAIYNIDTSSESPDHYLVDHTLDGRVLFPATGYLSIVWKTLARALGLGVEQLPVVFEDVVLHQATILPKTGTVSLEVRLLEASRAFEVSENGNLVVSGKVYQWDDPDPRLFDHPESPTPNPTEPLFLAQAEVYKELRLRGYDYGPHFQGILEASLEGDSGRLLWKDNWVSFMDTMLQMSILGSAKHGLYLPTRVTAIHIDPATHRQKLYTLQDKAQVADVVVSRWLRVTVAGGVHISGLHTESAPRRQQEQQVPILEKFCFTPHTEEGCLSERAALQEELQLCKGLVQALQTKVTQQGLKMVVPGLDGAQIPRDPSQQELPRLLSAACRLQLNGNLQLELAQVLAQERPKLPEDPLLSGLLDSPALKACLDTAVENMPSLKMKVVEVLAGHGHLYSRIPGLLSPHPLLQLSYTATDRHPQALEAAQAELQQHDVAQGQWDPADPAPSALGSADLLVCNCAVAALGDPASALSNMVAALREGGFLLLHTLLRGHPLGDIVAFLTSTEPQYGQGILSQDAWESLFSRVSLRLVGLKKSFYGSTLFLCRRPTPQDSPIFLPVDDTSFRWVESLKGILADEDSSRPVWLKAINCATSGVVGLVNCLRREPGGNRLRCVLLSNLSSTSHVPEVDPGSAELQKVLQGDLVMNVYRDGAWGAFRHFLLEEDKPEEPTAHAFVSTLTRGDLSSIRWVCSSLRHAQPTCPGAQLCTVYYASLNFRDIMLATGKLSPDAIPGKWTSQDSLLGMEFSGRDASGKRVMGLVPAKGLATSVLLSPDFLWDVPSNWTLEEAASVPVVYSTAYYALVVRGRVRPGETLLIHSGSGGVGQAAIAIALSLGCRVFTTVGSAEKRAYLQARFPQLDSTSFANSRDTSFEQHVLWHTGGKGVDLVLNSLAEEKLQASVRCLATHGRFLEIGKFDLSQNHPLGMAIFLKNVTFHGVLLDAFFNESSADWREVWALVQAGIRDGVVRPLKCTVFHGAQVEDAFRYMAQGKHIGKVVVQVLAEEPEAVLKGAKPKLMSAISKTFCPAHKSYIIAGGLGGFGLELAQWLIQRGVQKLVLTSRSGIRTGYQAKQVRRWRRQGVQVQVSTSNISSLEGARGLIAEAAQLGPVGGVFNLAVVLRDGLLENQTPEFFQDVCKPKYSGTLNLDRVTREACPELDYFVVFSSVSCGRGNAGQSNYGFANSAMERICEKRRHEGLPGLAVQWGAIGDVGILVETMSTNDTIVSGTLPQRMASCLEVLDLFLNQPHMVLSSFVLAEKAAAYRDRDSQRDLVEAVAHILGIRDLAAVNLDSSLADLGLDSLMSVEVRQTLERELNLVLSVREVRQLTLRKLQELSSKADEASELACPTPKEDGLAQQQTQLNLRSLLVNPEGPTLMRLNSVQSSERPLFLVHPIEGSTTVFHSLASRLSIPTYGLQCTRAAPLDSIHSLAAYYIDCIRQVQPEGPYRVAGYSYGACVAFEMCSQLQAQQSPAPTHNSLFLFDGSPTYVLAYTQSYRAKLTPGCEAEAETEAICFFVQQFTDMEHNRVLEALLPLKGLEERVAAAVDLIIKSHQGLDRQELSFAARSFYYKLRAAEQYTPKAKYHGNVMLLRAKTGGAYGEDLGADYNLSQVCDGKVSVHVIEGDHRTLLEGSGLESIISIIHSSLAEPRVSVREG
# Chain of Broad substrate specificity ATP-binding cassette transporter ABCG2 (Homo sapiens) (Q9UNQ0 whole entry, looked up): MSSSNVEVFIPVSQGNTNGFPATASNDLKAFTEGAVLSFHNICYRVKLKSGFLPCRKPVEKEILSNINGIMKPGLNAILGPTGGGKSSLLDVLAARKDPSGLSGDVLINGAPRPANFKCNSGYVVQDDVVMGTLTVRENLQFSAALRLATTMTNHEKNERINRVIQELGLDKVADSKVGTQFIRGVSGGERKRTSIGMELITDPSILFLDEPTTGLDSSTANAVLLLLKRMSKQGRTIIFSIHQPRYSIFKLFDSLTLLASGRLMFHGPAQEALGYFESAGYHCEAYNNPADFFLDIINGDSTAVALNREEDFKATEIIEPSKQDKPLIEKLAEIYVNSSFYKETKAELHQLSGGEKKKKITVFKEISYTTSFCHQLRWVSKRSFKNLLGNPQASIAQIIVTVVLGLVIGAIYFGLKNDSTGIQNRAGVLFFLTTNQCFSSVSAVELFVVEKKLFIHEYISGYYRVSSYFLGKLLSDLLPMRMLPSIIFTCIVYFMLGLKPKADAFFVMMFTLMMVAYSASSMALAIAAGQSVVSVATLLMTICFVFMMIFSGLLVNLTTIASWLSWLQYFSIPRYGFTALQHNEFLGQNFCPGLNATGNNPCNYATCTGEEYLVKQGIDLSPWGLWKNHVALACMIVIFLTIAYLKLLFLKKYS
smiles,measurement,setting,value
c1ccc2c(c1)oc1ccccc12,outcome,[1],inactive
same,outcome,[2],inactive
same,outcome,[3],inactive
same,outcome,[4],inactive
same,outcome,[5],inactive
same,outcome,[6],inactive
same,AC50,[7],50 µM (active)
same,outcome,[8],inactive
same,outcome,[9],inactive
same,outcome,[10],inactive
same,outcome,[11],inactive
same,outcome,[12],inactive
same,outcome,[13],inactive
same,outcome,[14],inactive
same,outcome,[15],inactive
same,outcome,[16],inactive
same,outcome,[17],inactive
CN(C)c1ccc(C(=O)c2ccc(N(C)C)cc2)cc1,outcome,[1],inactive
same,outcome,[2],inactive
same,outcome,[18],inactive
same,outcome,[3],inactive
same,outcome,[4],inactive
same,outcome,[5],inactive
same,AC50,[6],50 µM (active)
same,AC50,[7],14.6 µM (active)
same,outcome,[8],inactive
same,outcome,[9],inactive
same,outcome,[11],inactive
same,outcome,[12],inactive
same,outcome,[13],inactive
same,outcome,[14],inactive
same,outcome,[16],inactive
same,outcome,[17],inactive
CCNS(=O)(=O)C(F)(F)C(F)(F)C(F)(F)C(F)(F)C(F)(F)C(F)(F)C(F)(F)C(F)(F)F,outcome,[1],inactive
same,AC50,[2],48.2 µM (active)
same,outcome,[3],inactive
same,outcome,[4],inactive
same,outcome,[5],inactive
same,AC50,[6],75.9 µM (active)
same,AC50,[7],69.3 µM (active)
same,outcome,[8],inactive
same,outcome,[9],inactive
same,outcome,[10],inactive
same,outcome,[11],inactive
same,outcome,[12],inactive
same,outcome,[13],inactive
same,outcome,[14],inactive
same,AC50,[15],23.7 µM (active)
same,outcome,[16],inactive
same,outcome,[17],inactive
CCCCCCCCn1sccc1=O,outcome,[1],inactive
same,AC50,[2],75.1 µM (active)
same,outcome,[3],inactive
same,AC50,[4],83.7 µM (active)
same,AC50,[5],85.6 µM (active)
same,AC50,[6],88.9 µM (active)
same,AC50,[7],32.8 µM (active)
same,AC50,[8],78.9 µM (active)
same,outcome,[9],inactive
same,outcome,[11],inactive
same,outcome,[12],inactive
same,outcome,[13],inactive
same,AC50,[14],73.8 µM (active)
same,AC50,[15],72.1 µM (active)
same,outcome,[16],inactive
same,outcome,[17],inactive
[O-][Cl+]O,outcome,[2],inactive
same,outcome,[3],inactive
same,outcome,[4],inactive
same,outcome,[5],inactive
same,outcome,[6],inactive
same,outcome,[7],inactive
same,outcome,[8],inactive
same,outcome,[9],inactive
same,outcome,[10],inactive
same,outcome,[11],inactive
same,outcome,[12],inactive
same,outcome,[13],inactive
same,outcome,[14],inactive
same,outcome,[15],inactive
same,outcome,[16],inactive
same,outcome,[17],inactive
ClCCOCCCl,outcome,[1],inactive
same,outcome,[2],inactive
same,outcome,[3],inactive
same,outcome,[4],inactive
same,outcome,[5],inactive
same,outcome,[6],inactive
same,outcome,[7],inactive
same,outcome,[8],inactive
same,outcome,[9],inactive
same,outcome,[11],inactive
same,outcome,[12],inactive
same,outcome,[13],inactive
same,outcome,[14],inactive
same,outcome,[16],inactive
same,outcome,[17],inactive
COC(=O)Nc1nc2ccccc2[nH]1,outcome,[1],inactive
same,outcome,[2],inactive
same,outcome,[3],inactive
same,outcome,[4],inactive
same,outcome,[5],inactive
same,outcome,[6],inactive
same,AC50,[7],24.7 µM (active)
same,outcome,[8],inactive
same,outcome,[9],inactive
same,outcome,[11],inactive
same,outcome,[12],inactive
same,outcome,[13],inactive
same,outcome,[14],inactive
same,outcome,[16],inactive
same,outcome,[17],inactive
O=[N+]([O-])C(Br)(CO)CO,outcome,[1],inactive
same,outcome,[2],inactive
same,outcome,[18],inactive
same,outcome,[3],inactive
same,outcome,[4],inactive
same,outcome,[5],inactive
same,outcome,[6],inactive
same,AC50,[7],50 µM (active)
same,outcome,[8],inactive
same,outcome,[9],inactive
same,outcome,[11],inactive
same,outcome,[12],inactive
same,outcome,[13],inactive
same,outcome,[14],inactive
same,outcome,[16],inactive
same,outcome,[17],inactive
